Assay results published in the supplement of paper PMC12645437, “Orthogonal IMiD-Degron Pairs Induce Selective Protein Degradation in Cells” (ACS Chemical Biology, 2025).
Over roughly 8,300 sequences, “log2 fold change of degron read counts, EGFP-low vs EGFP+ sorted cells (limma voom), compound-induced degradation” has its median near -1.1; the highest 2% begin near 3.2. Only a selection was taken, and the highest values are over-represented in it overall.

T1: CRBN, Q96SW2
T1 chain: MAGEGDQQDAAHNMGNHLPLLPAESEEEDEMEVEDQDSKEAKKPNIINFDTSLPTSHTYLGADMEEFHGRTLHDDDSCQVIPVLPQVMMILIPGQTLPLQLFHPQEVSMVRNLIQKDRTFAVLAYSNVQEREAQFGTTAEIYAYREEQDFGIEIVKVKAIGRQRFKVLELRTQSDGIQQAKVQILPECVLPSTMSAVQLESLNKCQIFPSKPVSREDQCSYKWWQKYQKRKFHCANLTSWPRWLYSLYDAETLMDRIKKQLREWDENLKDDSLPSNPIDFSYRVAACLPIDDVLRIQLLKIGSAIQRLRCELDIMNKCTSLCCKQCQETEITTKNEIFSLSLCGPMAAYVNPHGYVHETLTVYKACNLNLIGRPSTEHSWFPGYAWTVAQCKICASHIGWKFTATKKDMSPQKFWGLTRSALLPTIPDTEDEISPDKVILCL


Target: T1, CRBN, Q96SW2
Experiment: log2 fold change of degron read counts, EGFP-low vs EGFP+ sorted cells (limma voom), compound-induced degradation; higher = more compound-induced degradation of the degron-EGFP fusion; degrons are variants of IKZF1/3 zinc finger 2; compound dose not given here
Details: Jurkat, 18 h
[1] = compound: compound 19 (5-tert-butyl-thalidomide)
[2] = compound: compound 22 (5-morpholino-thalidomide)
[3] = compound: compound 33 (diphenyl IMiD analogue)
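Further: pooled lentiviral library of zinc finger degron-EGFP fusions in mCherry-positive Jurkat cells, FACS-sorted after compound exposure, with degron abundance counted by next-generation sequencing.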

Sequence | log2 fold change of degron read counts [1] | log2 fold change of degron read counts [2] | log2 fold change of degron read counts [3] | log2 fold change of degron read counts (compound: thalidomide)
FGCPVCGAPFTQKGNLLRHIKL [46F_47G_49P_50V_52G_53A_54P_55F_67L_, Q9UKT9] | 3.34 | 1.9 | 1.27 | 0.43
FICNVCGAPFTQKGNLLRHIKL [46F_47I_49N_50V_52G_53A_54P_55F_67L_, Q9UKT9] | -0.34 | 2.49 | 1.6 | 2.07
FCCPVCGAPFTQKGNLLRHIKL [46F_47C_49P_50V_52G_53A_54P_55F_67L_, Q9UKT9] | 3.13 | 2.6 | 1.7 | 2.1
FICPVCGAPFTQKGNLLRHIKL [46F_47I_49P_50V_52G_53A_54P_55F_67L_, Q9UKT9] | 1.18 | 3.94 | 2.58 | 3.08
FDCPVCGAPFTQKGNLLRHIKL [46F_47D_49P_50V_52G_53A_54P_55F_67L_, Q9UKT9] | 2.39 | 0.488 | 0.886 | 1.55
FLCPVCGAPFTQKGNLLRHIKL [46F_47L_49P_50V_52G_53A_54P_55F_67L_, Q9UKT9] | 1.29 | 2.67 | 2.93 | 3.41
FGCNVCGAPFTQKGNLLRHIKL [46F_47G_49N_50V_52G_53A_54P_55F_67L_, Q9UKT9] | -0.996 | -1.44 | -1.2 | -1.32
FKCPVCGAPFTQKGNLLRHIKL [46F_47K_49P_50V_52G_53A_54P_55F_67L_, Q9UKT9] | 2.06 | 1.94 | 0.0815 | 2.39
FSCPVCGAPFTQKGNLLRHIKL [46F_47S_49P_50V_52G_53A_54P_55F_67L_, Q9UKT9] | 3.04 | 2.37 | 1.65 | 2.12
FICDVCGAPFTQKGNLLRHIKL [46F_47I_49D_50V_52G_53A_54P_55F_67L_, Q9UKT9] | -0.148 | 3.08 | 1.53 | 1.67
FACPVCGAPFTQKGNLLRHIKL [46F_47A_49P_50V_52G_53A_54P_55F_67L_, Q9UKT9] | 3.58 | 2.58 | 1.07 | 2.23
FDCPICGHFFTQKGNLLRHIKL [46F_47D_49P_50I_52G_53H_54F_55F_67L_, Q9UKT9] | -1.89 | -2.22 | -1.79 | -1.75
FICDVCGAWFTQKGNLLRHIKL [46F_47I_49D_50V_52G_53A_54W_55F_67L_, Q9UKT9] | -2.55 | -1.74 | -0.491 | -1.83
FMCPQCGARFTQKGNLLRHIKL [46F_47M_49P_50Q_52G_53A_54R_55F_67L_, Q9UKT9] | -1.45 | -1.19 | 0.32 | -0.605
FGCNVCGAEFTQKGNLLRHIKL [46F_47G_49N_50V_52G_53A_54E_55F_67L_, Q9UKT9] | -2.62 | -1.85 | -0.606 | -0.925
FTCNQCGRVFTQKGNLLRHIKL [46F_47T_49N_50Q_52G_53R_54V_55F_67L_, Q9UKT9] | -2.75 | -3.29 | -2.33 | -2.08
FMCPVCGAPFTQKGNLLRHIKL [46F_47M_49P_50V_52G_53A_54P_55F_67L_, Q9UKT9] | 2.53 | 3.59 | 3.09 | 2.96
FYCNVCGAPFTQKGNLLRHIKL [46F_47Y_49N_50V_52G_53A_54P_55F_67L_, Q9UKT9] | 2.95 | 2.35 | 1.69 | -0.11
FECPVCGAPFTQKGNLLRHIKL [46F_47E_49P_50V_52G_53A_54P_55F_67L_, Q9UKT9] | 1.88 | -0.29 | 1.64 | 2.65
FWCPVCGAPFTQKGNLLRHIKL [46F_47W_49P_50V_52G_53A_54P_55F_67L_, Q9UKT9] | 3.23 | 2.92 | 2.67 | 1.06
FTCPVCGAPFTQKGNLLRHIKL [46F_47T_49P_50V_52G_53A_54P_55F_67L_, Q9UKT9] | 1.88 | 3.16 | 2.41 | 3.03
FNCNVCGAPFTQKGNLLRHIKL [46F_47N_49N_50V_52G_53A_54P_55F_67L_, Q9UKT9] | 1 | -0.317 | -0.912 | -0.29
FNCDVCGAPFTQKGNLLRHIKL [46F_47N_49D_50V_52G_53A_54P_55F_67L_, Q9UKT9] | 0.937 | -0.417 | -1.71 | -1.34
FVCPVCGAPFTQKGNLLRHIKL [46F_47V_49P_50V_52G_53A_54P_55F_67L_, Q9UKT9] | 1.79 | 3.33 | 2.13 | 3.19
FYCPVCGAPFTQKGNLLRHIKL [46F_47Y_49P_50V_52G_53A_54P_55F_67L_, Q9UKT9] | 3.48 | 3.24 | 2.82 | 1.62
FYCDVCGAPFTQKGNLLRHIKL [46F_47Y_49D_50V_52G_53A_54P_55F_67L_, Q9UKT9] | 3.09 | 2.39 | 1.86 | -0.588
FHCPVCGAPFTQKGNLLRHIKL [46F_47H_49P_50V_52G_53A_54P_55F_67L_, Q9UKT9] | 3.2 | 2.86 | 2.5 | 1.82
FNCPVCGAPFTQKGNLLRHIKL [46F_47N_49P_50V_52G_53A_54P_55F_67L_, Q9UKT9] | 3.41 | 2.62 | 1.33 | 2.25
